These results are taken from PubChem BioAssay.

Active and inactive are the calls of the source. Unless noted, no rule for the calls is given here.

A short description of experiment [1]: A549 cell viability effects, profiling panel, calcein-AM fluorescence, 48 h, basal (AID 1162). Also: test concentration not given here. As to conditions: higher = more signal.
The nature of experiment [2]: adipocyte viability effects, profiling panel, cell-based, 3T3-L1 adipocytes, calcein-AM fluorescence, 48 h, basal (AID 1163). Also: test concentration not given here. The following applies: 3T3-L1 adipocytes viability, higher = more signal.
The nature of experiment [3]: HepG2 cell viability effects, profiling panel, calcein-AM fluorescence, 48 h, basal (AID 1164). Also: test concentration not given here. As to conditions: higher = more signal.
Experiment [4] can be described thus: MM1S cell viability effects, profiling panel, calcein-AM fluorescence, 48 h, basal (AID 1165).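 Also: viability of MM1S multiple myeloma cells under basal unstimulated conditions; test concentration not given here.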 The following applies: higher = more signal.
A short description of experiment [5]: basal RPMI8226 viability, no added stimulus, profiling panel, cell-based, calcein-AM fluorescence, 48 h, PK04 Diversity Set (AID 1166).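 Also: cells grown under basal conditions without added stimulus; test concentration not given here.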 The following applies: RPMI8226 myeloma viability, higher = more signal.
Experiment [6] is described as follows: basal HepG2 mitochondrial membrane potential changes, profiling panel, cell-based, JC-1 fluorescence, 24 h, 100 nL compound (AID 1167). Also: test concentration not given here. As to conditions: higher = more signal.
Experiment [7] in a line: basal 3T3-L1 adipocyte mitochondrial potential changes, profiling panel, cell-based, JC-1 fluorescence, 3T3-L1 adipocytes, 24 h, 100 nL compound (AID 1168). Also: test concentration not given here. As to conditions: JC-1 mitochondrial fluorescence, higher = more signal, called active from +8 up or from −8 down.
The nature of experiment [8]: basal RPMI8226 mitochondrial membrane potential changes, profiling panel, cell-based, JC-1 fluorescence, 24 h, 100 nL compound (AID 1169). Also: test concentration not given here. As to conditions: RPMI8226 myeloma, JC-1 mitochondrial potential fluorescence, higher = more signal.
A short description of experiment [9]: basal MM1S mitochondrial membrane potential changes, profiling panel, cell-based, JC-1 fluorescence, 24 h, 100 nL compound (AID 1170). Also: test concentration not given here. As to conditions: higher = more signal.
A short description of experiment [10]: A549 lung cancer cell viability effects, profiling panel, resazurin fluorescence, 24 h, PK04 Diversity Set (AID 1171). Also: test concentration not given here. As to conditions: higher = more signal, called active from +8 up or from −8 down.
Experiment [11] in a line: HepG2 liver cancer cell viability effects, profiling panel, resazurin fluorescence, 24 h, PK04 Diversity Set (AID 1172). Also: test concentration not given here. As to conditions: higher = more signal. (In general: Resazurin is reduced to fluorescent resorufin, in cell work by metabolically active cells.)
Experiment [12] in a line: basal S. cerevisiae growth modulation, no modifier, primary screen, OD600, strain BY4716, 24 h, basal condition (AID 1173). The following applies: OD600, 24 h, higher = more signal, called active from +8 up or from −8 down.
A short description of experiment [13]: MM1S myeloma cell viability, profiling panel, resazurin fluorescence, basal, 24 h, PK04 Diversity Set (AID 1174).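 Also: MM1S multiple myeloma cell line; test concentration not given here.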 As to conditions: higher = more signal, called active from +8 up or from −8 down.
Experiment [14] has as its target Dihydroorotate dehydrogenase (quinone), mitochondrial (Plasmodium falciparum (isolate 3D7)) (UniProt Q08210). Briefly: PfDHODH enzyme inhibitors, primary screen, biochemical, C-terminal His tag, absorbance 600 nm (AID 1175).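 Also: recombinant parasite enzyme with a five histidine tag at its C terminus; test concentration not given here.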 As to conditions: DCIP absorbance 600 nm, higher = more signal, called active from +8 up or from −8 down.
Experiment [15] can be described thus: P. aeruginosa biofilm formation inhibitors, primary screen, strain PAO1, LB-PBS medium, absorbance 600 nm (AID 1176). Also: test concentration not given here. The following applies: P. aeruginosa PAO1 growth/biofilm, A600, 12 h; higher = more signal.
A short description of experiment [16]: S. cerevisiae RM11-1a growth modifiers, primary screen, strain RM11-1a, OD600, basal, 24 h (AID 1177).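 Also: cultures grown under basal conditions with no added stressor; test concentration not given here.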 The following applies: OD600, 24 h, higher = more signal, called active from +8 up or from −8 down.
Experiment [17] is described as follows: E. coli acrAB mutant growth effects, primary screen, E. coli filamentation inducers, strain DRC39, OD650, 24 h (AID 1178).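 Also: growth measured as culture turbidity by optical density at 650 nm; test concentration not given here.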 The following applies: higher = more signal, called active from +8 up or from −8 down.
A short description of experiment [18]: E. coli acrAB mutant growth effects, primary screen, E. coli filamentation inducers, strain DRC39, OD650, 48 h (AID 1179).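 Also: screen aims at cell division blockers that make cells filament.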 The following applies: E. coli DRC39 delta-acrAB growth, higher = more signal, called active from +8 up or from −8 down.
Experiment [19] in a line: RPMI8226 myeloma cell viability, profiling panel, resazurin fluorescence, basal, 24 h, PK04 Diversity Set (AID 1180).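 Also: RPMI8826 multiple myeloma cell line at 5000 cells per well; test concentration not given here.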 As to conditions: higher = more signal.
The target of experiment [20] is E3 ubiquitin-protein ligase XIAP (Homo sapiens) (UniProt P98170). Briefly: XIAP binders, primary screen, biophysical, small-molecule microarray, fluorescence 635 nm (AID 1181).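 Also: score merges 667 nm emission and signal to noise over triplicate slides.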 As to conditions: small-molecule microarray binding, higher = more signal.
Sequence of E3 ubiquitin-protein ligase XIAP (Homo sapiens) (P98170 whole entry, looked up): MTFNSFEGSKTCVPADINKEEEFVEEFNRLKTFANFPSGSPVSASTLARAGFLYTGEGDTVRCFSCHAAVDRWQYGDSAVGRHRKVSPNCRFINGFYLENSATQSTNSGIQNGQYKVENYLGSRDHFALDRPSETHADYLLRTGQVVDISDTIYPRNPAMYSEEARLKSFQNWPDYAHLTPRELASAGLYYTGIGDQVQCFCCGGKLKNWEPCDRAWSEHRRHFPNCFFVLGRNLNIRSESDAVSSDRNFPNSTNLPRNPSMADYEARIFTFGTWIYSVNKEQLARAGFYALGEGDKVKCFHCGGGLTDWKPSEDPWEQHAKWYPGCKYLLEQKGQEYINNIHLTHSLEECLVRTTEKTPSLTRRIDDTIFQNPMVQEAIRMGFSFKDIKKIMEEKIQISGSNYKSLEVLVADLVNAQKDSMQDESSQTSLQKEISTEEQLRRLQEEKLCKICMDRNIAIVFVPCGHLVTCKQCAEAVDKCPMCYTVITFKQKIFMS

Sequence of Dihydroorotate dehydrogenase (quinone), mitochondrial (Plasmodium falciparum (isolate 3D7)) (Q08210 whole entry, looked up): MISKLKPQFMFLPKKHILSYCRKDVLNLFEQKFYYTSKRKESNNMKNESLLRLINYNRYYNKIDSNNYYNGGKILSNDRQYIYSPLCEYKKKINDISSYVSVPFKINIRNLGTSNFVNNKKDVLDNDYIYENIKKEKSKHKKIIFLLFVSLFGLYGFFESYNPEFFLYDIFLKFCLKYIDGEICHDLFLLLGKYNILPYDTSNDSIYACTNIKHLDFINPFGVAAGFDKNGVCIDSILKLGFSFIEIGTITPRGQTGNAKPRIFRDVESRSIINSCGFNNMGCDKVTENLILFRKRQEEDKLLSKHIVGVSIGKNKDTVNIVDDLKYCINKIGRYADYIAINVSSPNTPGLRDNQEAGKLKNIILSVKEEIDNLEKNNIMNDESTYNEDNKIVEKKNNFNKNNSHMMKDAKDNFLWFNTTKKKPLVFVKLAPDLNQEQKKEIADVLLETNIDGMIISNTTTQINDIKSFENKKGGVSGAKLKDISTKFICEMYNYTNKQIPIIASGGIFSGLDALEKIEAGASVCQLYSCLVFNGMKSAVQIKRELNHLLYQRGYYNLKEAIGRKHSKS

Consider `COCCCNC(=O)[C@@]1(Sc2ccc(C)cc2)CC(=O)N(C2Cc3ccccc3C2)[C@@H]1c1ccc(CO)cc1`, for which the z-score in experiment [1] was 0.771; in experiment [2] it was 0.544; in experiment [3] it was -0.603; in [4] it was 0.762; in experiment [5] it was -0.204; in experiment [6], 0.17. In addition, the z-score in experiment [7] was -0.137 (inactive); in experiment [8] it was 0.445; in [9], -1.59; in experiment [10], 0.491 (inactive); in [11], 0.183; in experiment [12] it was -0.153 (inactive). Moreover, the z-score in [13] is 0.307 (inactive); in experiment [15], 0.779 (inactive); in experiment [16] it was -1.35 (inactive); in [17], 0.897 (inactive); in [18], 0.568 (inactive); in experiment [19], 0.222. Besides, the figures for the composite z-score in experiment [14] and in [20] were -0.277 (inactive) and -0.0367, respectively.
For `C=CCNC(=O)[C@@H]1[C@H]2C(=O)O[C@H](c3ccccc3)[C@H](c3ccccc3)N2[C@H](c2ccccc2OCCO)[C@@]12C(=O)Nc1ccc(C#CCC(C(=O)OC)C(=O)OC)cc12`, the z-score in experiment [1] was -0.423; in experiment [2], -0.695; in experiment [3], -0.852; in experiment [4] it was -3.28; in [5] it was -4.17; in experiment [6], -1.4. The z-score was 2.37 (inactive) in [7]; -0.941 in experiment [8]; -1.96 in [9]; -1.3 (inactive) in experiment [10]; -0.679 in experiment [11]; 1.59 (inactive) in experiment [12]. For the same compound, the z-score in experiment [13] is -8.99 (active); in [15] it was 2.19 (inactive); in experiment [16] it was 1.86 (inactive); in [17], 0.108 (inactive); in experiment [18], -0.263 (inactive); in [19] it was -7.28. The composite z-score is -25.5 (active) in experiment [14] and -0.0062 in experiment [20].
With `COCCOC(=O)N1C(=O)[C@@]2(c3ccccc31)[C@H](C(=O)NC[C@H](O)c1ccccc1)[C@H]1C(=O)O[C@H](c3ccccc3)[C@H](c3ccccc3)N1[C@@H]2c1ccc(O)cc1`, the z-score is 0.0528 in experiment [1]; 2.18 in experiment [2]; -0.921 in experiment [3]; -1.12 in experiment [4]; -3.46 in experiment [5]; -1.33 in experiment [6]. The z-score in experiment [7] was -0.221 (inactive); in [8], -1.32; in [9], -0.0503; in experiment [10], 0.0737 (inactive); in [11] it was 0.248; in [12] it was 0.64 (inactive). Besides, the z-score in [13] was -0.65 (inactive); in experiment [15], 0.269 (inactive); in experiment [16], 1.64 (inactive); in experiment [17], -0.236 (inactive); in experiment [18], -0.803 (inactive); in [19], -0.773. Besides, the figures for the composite z-score in experiment [14] and in experiment [20] were -0.0106 (inactive) and -0.103, respectively.
Turning to `COc1ccc(CCNC(=O)[C@@]2(Cc3ccccc3I)c3ccccc3C(=O)N(C3CCCCC3)[C@H]2c2ccc(CO)cc2)cc1`, the z-score in experiment [1] is 1; in experiment [2], 2.42; in experiment [3], -0.449; in experiment [4], -1.93; in [5], -2.47; in [6], 2.5. Also, the z-score in experiment [7] was 0.537 (inactive); in experiment [8] it was -0.184; in [9] it was -1.17; in experiment [10], -0.584 (inactive); in [11], -0.0428; in experiment [12], -0.447 (inactive). Moreover, the z-score is -0.0298 (inactive) in experiment [13]; 0.462 (inactive) in experiment [15]; -2.65 (inactive) in experiment [16]; 0.314 (inactive) in experiment [17]; 0.197 (inactive) in experiment [18]; -0.0337 in experiment [19]. The composite z-score was -0.145 (inactive) in [14] and 0.144 in experiment [20].
Turning to `COCCOC(=O)N1C(=O)[C@@]2(c3ccccc31)[C@H](c1ccc(O)cc1)N1[C@H](c3ccccc3)[C@H](c3ccccc3)OC(=O)[C@H]1[C@@H]2C(=O)N1CCN(c2ncccn2)CC1`, the z-score in experiment [1] is -0.402; in experiment [2] it was 1.26; in experiment [3] it was -0.611; in experiment [4] it was -0.62; in experiment [5], -0.42; in experiment [6], -0.238. Besides, the z-score in experiment [7] was -0.685 (inactive); in [8] it was 0.199; in experiment [9] it was 0.0293; in experiment [10] it was 0.233 (inactive); in experiment [11] it was 0.0716; in experiment [12] it was 0.353 (inactive). In addition, the z-score is -0.183 (inactive) in experiment [13]; 2.33 (inactive) in [15]; -0.451 (inactive) in experiment [16]; -0.838 (inactive) in experiment [17]; -0.935 (inactive) in experiment [18]; -0.0522 in experiment [19]. Moreover, the values for the composite z-score in experiment [14] and in experiment [20] were -0.18 (inactive) and 0.147, respectively.
Consider `CCCC#C[Si](O[C@H](CC)c1cn([C@H](C)c2ccccc2)nn1)(C(C)C)C(C)C`, for which the z-score in experiment [1] was 1.18; in experiment [2], -0.374; in experiment [3] it was 0.9; in experiment [4], -1.32; in experiment [5] it was -1.74; in experiment [6] it was 0.621. Also, the z-score in experiment [7] is 0.698 (inactive); in experiment [8], -0.0539; in experiment [9], -0.0359; in experiment [10], 0.61 (inactive); in experiment [11], 0.186; in experiment [12] it was -12.9 (active). Besides, the z-score in experiment [13] was -0.098 (inactive); in [15], -0.677 (inactive); in [16], 0.75 (inactive); in [17] it was 1.4 (inactive); in experiment [18], 1.06 (inactive); in experiment [19] it was 1.29. Also, the composite z-score in experiment [14] was 0.738 (inactive); in [20] it was 0.274.
`CCOC(=O)C[C@H]1[C@H](OC(=O)c2ccccc2-c2ccccc2)[C@@H](NC(=O)c2ccc3ccccc3n2)c2cc(OCCCO)ccc2N1C(=O)Cc1ccc(OC)cc1`: the z-score in experiment [1] was 0.278; in experiment [2], 0.054; in experiment [3] it was 0.266; in experiment [4], 0.0554; in experiment [5], -0.826; in experiment [6], 0.972. Further, the z-score is -0.363 (inactive) in experiment [7]; -0.209 in experiment [8]; -0.112 in experiment [9]; 0.0225 (inactive) in experiment [10]; -0.271 in experiment [11]; 0.64 (inactive) in experiment [12]. Also, the z-score in experiment [13] is -0.343 (inactive); in [15], 0.413 (inactive); in experiment [16], -0.384 (inactive); in experiment [17] it was -0.42 (inactive); in experiment [18], -0.281 (inactive); in experiment [19], -0.0052. Also, the composite z-score in [14] was 0.315 (inactive); in experiment [20], -0.408.
As for `COCCCNC(=O)[C@@]1(CCC(=O)OC(C)(C)C)N=C(c2ccc(OCCCO)cc2)O[C@H]1c1ccccc1N=[N+]=[N-]`, the z-score in experiment [1] is 0.618; in [2] it was 0.251; in [3] it was 0.977; in [4], -1.21; in experiment [5], -1.16; in [6], 1.74. For the same compound, the z-score is 3.98 (inactive) in experiment [7]; -1.15 in experiment [8]; -0.386 in experiment [9]; 1.38 (inactive) in [10]; 1.6 in [11]; -0.497 (inactive) in [12]. The z-score is -0.0477 (inactive) in [13]; -0.165 (inactive) in experiment [15]; 0.252 (inactive) in experiment [16]; 1.42 (inactive) in experiment [17]; 0.268 (inactive) in experiment [18]; 0.72 in experiment [19]. Moreover, the composite z-score is -0.291 (inactive) in [14] and -0.0773 in [20].
As for `O=C(NCc1ccc(F)cc1)[C@H]1C[C@H]2C(=O)NCC(=O)N2[C@H]1c1ccc(O)cc1`, the z-score in experiment [1] is 0.139; in [2], -0.218; in [3], -0.457; in [4] it was -1.49; in experiment [5], 0.461; in [6] it was 0.679. For the same compound, the z-score in experiment [7] was -0.276 (inactive); in experiment [8], 0.683; in experiment [9], 0.318; in [10], 0.54 (inactive); in experiment [11], -1.15; in [12], 0.407 (inactive). Moreover, the z-score was 0.0901 (inactive) in [13]; -0.0185 (inactive) in [15]; 1.23 (inactive) in experiment [16]; -0.42 (inactive) in experiment [17]; -0.806 (inactive) in experiment [18]; 0.18 in experiment [19]. The composite z-score in [14] was -0.0559 (inactive); in [20], -0.294.
